Test results as given in PubChem BioAssay AID1259420 (Broad Institute, 2018).
About 250 (25%) of roughly 1,000 compounds were called active. About 31% were inconclusive and are not listed. These entries were drawn from the full list. Results with a measured potency or affinity are listed apart. Unmarked numbers belong to inactive results. The rule behind the calls is not given here.

Test: compound activity on host-cell Toxoplasma growth – dose response (AID 1259420);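 note: host cells were HeLa; final incubation lasted 72 hours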
Details: Toxoplasma gondii growth in host cells, no IFN-gamma

Q: With `O=S(=O)(c1ccc(F)cc1)N1C[C@@H]2N[C@H](C1)C2c1ccc(/C=C/c2ccccc2)cc1` (some centres undefined) as the compound, how does the max activity (at 19.5 µM unless noted) read?
A: 27.1%

Q: With `Cc1cccc(-c2ccc(C3[C@@H]4CN(C(=O)Nc5ccc(F)cc5)C[C@H]3N4)cc2)c1` (some centres undefined) as the compound, how does the max activity (at 19.5 µM unless noted) read?
A: 30.6% [at 10 µM]

Q: With `CCCNC(=O)N1C[C@@H]2N[C@H](C1)C2c1ccc(-c2cccc(F)c2)cc1` (some centres undefined) as the compound, how does the max activity (at 19.5 µM unless noted) read?
A: 16.2% [at 21 µM]

Q: For `C/C=C/c1ccc(C2[C@@H]3CN(S(=O)(=O)c4cccc(OC)c4)C[C@H]2N3)cc1` (some centres undefined), which max activity (at 19.5 µM unless noted) is on record?
A: -10.6% [at 0.16 µM]

Q: With `O=C(Nc1cccc(F)c1)N1CCCCN2[C@H](C1)[C@@H](c1ccc(C#Cc3cccnc3)cc1)[C@@H]2CO` as the compound, how does the max activity (at 0.3 µM) read?
A: -7.31%

Q: What about the max activity (at 19.5 µM) of the same compound?
A: -13.4%

Q: For `O=C(c1cccc(F)c1)N1CCCCN2[C@H](C1)[C@H](c1ccc(C#CC3(O)CCCC3)cc1)[C@@H]2CO`, which max activity (at 10 µM) is on record?
A: -12.3%

Q: What about the max activity (at 21 µM) of the same compound?
A: -8.26%

Q: For `O=C(NC1CCCC1)N1CCCCN2[C@@H](CO)[C@H](c3ccc(-c4cccnc4)cc3)[C@@H]2C1`, which max activity (at 19.5 µM unless noted) is on record?
A: 11.1% [at 2.6 µM]

Q: Which max activity (at 19.5 µM unless noted) does the source give for `O=C(NC1CCCC1)N1CCCCN2[C@H](CO)[C@@H](c3ccc(-c4cccnc4)cc3)[C@H]2C1` here?
A: 9.08% [at 0.038 µM]

Q: Which max activity (at 19.5 µM unless noted) does the source give for `COCC#Cc1ccc([C@@H]2[C@H]3CN(C(=O)NC4CCCC4)CCCCN3[C@H]2CO)cc1` here?
A: 30.5%

Q: With `CC(C)CC#Cc1ccc([C@@H]2[C@@H](CO)N3CCCCN(C(=O)Nc4ccccc4)C[C@@H]23)cc1` as the compound, how does the max activity (at 19.5 µM unless noted) read?
A: 7.18% [at 2.6 µM]

Q: Which max activity (at 19.5 µM unless noted) does the source give for `O=C(c1cccc(F)c1)N1CCCCN2[C@H](C1)[C@@H](c1ccc(C#CC3(O)CCCC3)cc1)[C@@H]2CO` here?
A: 13.2%

Q: For `O=C(Nc1cccc(F)c1)N1CCCCN2[C@H](CO)[C@@H](c3ccc(C#Cc4cccnc4)cc3)[C@@H]2C1`, which max activity (at 19.5 µM unless noted) is on record?
A: 5.46% [at 5 µM]

Q: Which max activity (at 19.5 µM unless noted) does the source give for `CNc1ncc(CN(C)C(=O)c2csc(C)n2)cn1` here?
A: -6.03% [at 5 µM]

Q: Which max activity (at 19.5 µM unless noted) does the source give for `Cc1cnc(N2C[C@@H](c3ccccc3)[C@@]3(CCNC3=O)C2)nc1` here?
A: 67.2%

Q: For `CC1(C)C2CCC1(CS(=O)(=O)O)C(=O)/C2=C\c1ccc(/C=C2/C(=O)C3(CS(=O)(=O)O)CCC2C3(C)C)cc1`, which max activity (at 19.5 µM unless noted) is on record?
A: 5.44%

Q: For `Fc1ccccc1-c1ccc(C2[C@H]3CNC[C@@H]2N3CC2CC2)cc1` (some centres undefined), which max activity (at 19.5 µM unless noted) is on record?
A: 11.6%

Q: For `CC(=O)O[C@H]1C[C@@H](OC(C)=O)C(C)(C)C2C[C@@H](OC(C)=O)[C@@]3(C)C4=CC(=O)O[C@@H](c5ccoc5)[C@]4(C)CCC3[C@]21C` (some centres undefined), which max activity (at 19.5 µM unless noted) is on record?
A: -6.69% [at 0.16 µM]
